# Where “and” joins values, the source holds several entries; their conditions need not be identical. Equal entries are not always repeated. Records with an inconclusive call do not appear. Where a call stands in place of a potency, no number is given. The source holds several records for some structures; these can differ, active in one and inactive in another. A number with no mark means an inactive call. Calls of active or inactive are those of the source. Calls come from the whole dose curve; as a rule, active = well fitted curve in the direction sought with a large enough effect; inconclusive = small, poorly fitted or top-dose-only effect, or another doubt; inactive = no such curve, though single readings can be large; an effect the other way counts as inactive or inconclusive.
# Experiments:
# CRL-7250 = normal cell line; experiment: Cytotoxic Profiling of Annotated Libraries Using Quantitative High-Throughput Screening (AID 1296008); conditions: Five cell lines viability, CellTiter-Glo ATP luminescence, 48-72 h; max response: stronger effect = lower value; note: nearly all actives have a fitted effect of over 60% in size; note: potency is the fitted concentration of half-maximal effect
# Procedure, shortened: (§1)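 Cells exposed to compounds for 48 or 72 hr at 37 degrees Celsius. Viability read as ATP-coupled luminescence with CellTiter-Glo after 10 min at room temperature.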
# HEK293 = experiment: as above; conditions: Five cell lines viability, CellTiter-Glo ATP luminescence, 48-72 h; max response: stronger effect = lower value
# Procedure, shortened: as §1
# KB-3-1 = experiment: as above; conditions: Five cell lines viability, CellTiter-Glo ATP luminescence, 48-72 h; max response: stronger effect = lower value
# Procedure, shortened: as §1
# NIH3T3 [1] = experiment: as above; conditions: Five cell lines viability, CellTiter-Glo ATP luminescence, 48-72 h; max response: stronger effect = lower value
# Procedure, shortened: as §1
# HEK293T [2] = experiment: qHTS assay to identify novel small-molecules to repurpose for Merkel cell carcinoma treatment (AID 1296009); conditions: MCC and control cell lines, CellTiter-Glo viability, 72 h; at 44.8 µM (top of the series) unless noted; note: nearly all actives have a fitted effect of over 60% in size
# Procedure, shortened: (§2)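 Cells were treated for 72 hr at 37 degree celsius with compounds in 8- or 11-point dose response. Viability was read by CellTiter-Glo luminescence, normalized to no-cell (cytotoxicity) and DMSO controls.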
# C33A = experiment: Primary qHTS to identify gynecologic anti-cancer compounds using libraries of approved drugs and bioactive compounds (AID 1345084); conditions: Gynecologic cancer cell panel viability, ATPlite luminescence, 48 h; series mostly up to 57.5 µM; note: nearly all actives have a fitted effect of over 55% in size
# Procedure, shortened: (§3)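 Cells, 1,000 per well, plated 16 h, then exposed 48 h at 37 C to compounds. Viability by ATPlite luminescence after 15 min at room temperature.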
# CAOV3 = experiment: as above; conditions: Gynecologic cancer cell panel viability, ATPlite luminescence, 48 h; series mostly up to 57.5 µM
# Procedure, shortened: as §3
# CASKI = experiment: as above; conditions: Gynecologic cancer cell panel viability, ATPlite luminescence, 48 h; series mostly up to 57.5 µM
# Procedure, shortened: as §3
# Es-2 = experiment: as above; conditions: Gynecologic cancer cell panel viability, ATPlite luminescence, 48 h; series mostly up to 57.5 µM
# Procedure, shortened: as §3
# HeLa = experiment: as above; conditions: Gynecologic cancer cell panel viability, ATPlite luminescence, 48 h; series mostly up to 57.5 µM
# Procedure, shortened: as §3
# Hek293T [3] = experiment: as above; conditions: Gynecologic cancer cell panel viability, ATPlite luminescence, 48 h, control line for the selectivity index; series mostly up to 57.5 µM
# Procedure, shortened: as §3
# HaCat [4] = experiment: Cytotoxic Profiling of Annotated Libraries Using Quantitative High-Throughput Screening (AID 1296008); conditions: Five cell lines viability, CellTiter-Glo ATP luminescence, 48-72 h; max response: stronger effect = lower value; note: nearly all actives have a fitted effect of over 60% in size; note: potency is the fitted concentration of half-maximal effect
# Procedure, shortened: as §1
# MCC-13 = experiment: qHTS assay to identify novel small-molecules to repurpose for Merkel cell carcinoma treatment (AID 1296009); conditions: MCC and control cell lines, CellTiter-Glo viability, 72 h; series mostly up to 46 µM; note: nearly all actives have a fitted effect of over 60% in size
# Procedure, shortened: as §2
# MCC-26 = experiment: as above; conditions: MCC and control cell lines, CellTiter-Glo viability, 72 h; series mostly up to 46 µM
# Procedure, shortened: as §2
# MKL-1 = experiment: as above; conditions: MCC and control cell lines, CellTiter-Glo viability, 72 h; series mostly up to 46 µM
# Procedure, shortened: as §2
# MKL-2 = experiment: as above; conditions: MCC and control cell lines, CellTiter-Glo viability, 72 h; series mostly up to 46 µM
# Procedure, shortened: as §2
# NIH3T3 [5] = experiment: as above; conditions: MCC and control cell lines, CellTiter-Glo viability, 72 h; series mostly up to 44.8 µM
# Procedure, shortened: as §2
# UISO = experiment: as above; conditions: MCC and control cell lines, CellTiter-Glo viability, 72 h; series mostly up to 46 µM
# Procedure, shortened: as §2
# WaGa = experiment: as above; conditions: MCC and control cell lines, CellTiter-Glo viability, 72 h; series mostly up to 46 µM
# Procedure, shortened: as §2
# HACAT [6] = experiment: as above; conditions: MCC and control cell lines, CellTiter-Glo viability, 72 h; at 44.8 µM (top of the series) unless noted
# Procedure, shortened: as §2
smiles,measurement,setting,value
CNC(=O)c1c(-c2ccc(F)cc2)oc2cc(N(CCO)S(C)(=O)=O)c(C3CC3)cc12,Potency,CRL-7250,11.8 µM (active)
same,max response,CRL-7250,-2.04%
same,outcome,HEK293,inactive
same,max response,KB-3-1,-0.402%
same,max response,NIH3T3 [1],-17.1%
same,outcome,HEK293T [2],inactive
same,Potency,C33A,inactive
same,Potency,CAOV3,inactive
same,Potency,CASKI,inactive
same,Potency,Es-2,inactive
same,Potency,HeLa,inactive
same,Potency,Hek293T [3],inactive
CCNC(=O)[C@H]1O[C@@H](n2cnc3c(N)nc(NCCc4ccc(CCC(=O)O)cc4)nc32)[C@H](O)[C@H]1O,max response,CRL-7250,4.93%
same,outcome,HEK293,inactive
same,max response,HaCat [4],-10.6%
same,max response,KB-3-1,-0.875%
same,outcome,NIH3T3 [1],inactive
same,outcome,HEK293T [2],inactive
same,Potency,MCC-13,inactive
same,Potency,MCC-26,inactive
same,Potency,MKL-1,inactive
same,Potency,MKL-2,inactive
same,Potency,NIH3T3 [5],inactive
same,Potency,UISO,inactive
same,Potency,WaGa,inactive
COc1ccc(-c2cc(=O)c3c(O)cc(O[C@@H]4O[C@H](CO[C@@H]5O[C@@H](C)[C@H](O)[C@@H](O)[C@@H]5O)[C@@H](O)[C@H](O)[C@@H]4O)cc3o2)cc1O,max response,CRL-7250,-4.94%
same,outcome,HEK293,inactive
same,outcome,HaCat [4],inactive
same,max response,KB-3-1,-0.879%
same,outcome,NIH3T3 [1],inactive
same,outcome,HACAT [6],inactive
same,outcome,HEK293T [2],inactive
same,Potency,MCC-13,inactive
same,Potency,MKL-1,inactive
same,Potency,MKL-2,inactive
same,Potency,NIH3T3 [5],inactive
same,Potency,UISO,inactive
same,Potency,WaGa,inactive
O=C(CC12CC3CC(CC(C3)C1)C2)Nc1cccc2nc(NCCNCCO)ccc12,max response,CRL-7250,-13.8% and 3.99%
same,max response,HEK293,-37.5%
same,outcome,HaCat [4],inactive
same,max response,KB-3-1,-12.7%
same,outcome,NIH3T3 [1],inactive
same,outcome,HACAT [6],inactive
same,Potency,MCC-13,inactive
same,Potency,MCC-26,inactive
same,Potency,MKL-1,inactive
same,Potency,NIH3T3 [5],inactive
same,Potency,UISO,inactive
same,Potency,WaGa,inactive
same,Potency,C33A,inactive
same,Potency,CASKI,inactive
same,Potency,Es-2,inactive
same,Potency,HeLa,inactive
same,Potency,Hek293T [3],inactive
COc1cc2ncn(-c3cc(OCc4ccccc4S(C)(=O)=O)c(C#N)s3)c2cc1OC,max response,CRL-7250,0.002%
same,max response,HEK293,-13.3%
same,outcome,HaCat [4],inactive
same,max response,KB-3-1,-2.12%
same,max response,NIH3T3 [1],-0.819%
same,outcome,HACAT [6],inactive
same,Potency,MCC-13,inactive
same,Potency,MCC-26,inactive
same,Potency,MKL-1,inactive
same,Potency,MKL-2,inactive
same,Potency,UISO,inactive
same,Potency,WaGa,inactive
CCCCCCCCCCCCCCCC(=O)O[C@H]1[C@@H](O)[C@@H](O)[C@@H]([C@H](NC(=O)[C@@H]2C[C@@H](CCC)CN2C)[C@H](C)Cl)O[C@@H]1SC,outcome,CRL-7250,inactive
same,max response,HEK293,-29.9%
same,outcome,HaCat [4],inactive
same,outcome,KB-3-1,inactive
same,outcome,NIH3T3 [1],inactive
same,outcome,HACAT [6],inactive
same,Potency,MCC-13,inactive
same,Potency,MKL-1,inactive
same,Potency,NIH3T3 [5],inactive
same,Potency,UISO,inactive
same,Potency,WaGa,inactive
CCC(=O)NCC[C@@H]1CCc2ccc3c(c21)CCO3,max response,CRL-7250,-4.42%
same,max response,HEK293,-0.876%
same,outcome,HaCat [4],inactive
same,max response,KB-3-1,-2.73%
same,outcome,NIH3T3 [1],inactive
same,outcome,HACAT [6],inactive
same,Potency,MCC-13,inactive
same,Potency,MCC-26,inactive
same,Potency,MKL-1,inactive
same,Potency,NIH3T3 [5],inactive
same,Potency,UISO,inactive
same,Potency,WaGa,inactive
CO[C@H]1C=CO[C@@]2(C)Oc3c(C)c(O)c4c(O)c(c(C=NN5CCN(C)CC5)c(O)c4c3C2=O)NC(=O)C(C)=CC=C[C@H](C)[C@H](O)[C@@H](C)[C@@H](O)[C@@H](C)[C@H](OC(C)=O)[C@H]1C,max response,CRL-7250,-4.52%
same,max response,HEK293,3.97%
same,outcome,HaCat [4],inactive
same,max response,KB-3-1,0.835%
same,max response,NIH3T3 [1],-3.12%
same,outcome,HACAT [6],inactive [at 9.27 µM]
same,"activity change, negative = cytotoxicity",MCC-13,-0.156% [at 9.22 µM]
same,"activity change, negative = cytotoxicity",MCC-26,-1.4% [at 9.22 µM]
same,"activity change, negative = cytotoxicity",MKL-1,-4.29% [at 9.22 µM]
same,"activity change, negative = cytotoxicity",MKL-2,-21.3% [at 9.22 µM]
same,"activity change, negative = cytotoxicity",UISO,4.05% [at 9.22 µM]
same,"activity change, negative = cytotoxicity",WaGa,-1.76% [at 9.22 µM]
O=c1cc(-c2ccc(O)c(O)c2)oc2cc(O)cc(O)c12,max response,CRL-7250,4.28%
same,outcome,HEK293,inactive
same,outcome,HaCat [4],inactive
same,outcome,KB-3-1,inactive
same,max response,NIH3T3 [1],3.33%
same,outcome,HACAT [6],inactive
same,outcome,HEK293T [2],inactive
same,Potency,MCC-13,inactive
same,Potency,MCC-26,inactive
same,Potency,MKL-1,inactive
same,Potency,MKL-2,inactive
same,Potency,UISO,inactive
C[C@]12CC[C@@H]3c4ccc(O)cc4CC[C@H]3[C@H]1[C@@H](O)[C@@H](O)[C@H]2O,max response,CRL-7250,0.316%
same,outcome,HEK293,inactive
same,outcome,HaCat [4],inactive
same,outcome,KB-3-1,inactive
same,outcome,NIH3T3 [1],inactive
same,outcome,HACAT [6],inactive
same,outcome,HEK293T [2],inactive
same,Potency,MCC-13,inactive
same,Potency,MKL-1,inactive
same,Potency,NIH3T3 [5],inactive
same,Potency,UISO,inactive
same,Potency,WaGa,inactive
CCOC(=O)[C@H]1O[C@H]1C(=O)N[C@@H](CC(C)C)C(=O)NCCC(C)C,max response,CRL-7250,-2.98%
same,outcome,HEK293,inactive
same,max response,HaCat [4],-0.586%
same,max response,KB-3-1,0.158%
same,max response,NIH3T3 [1],1.05%
same,outcome,HEK293T [2],inactive
same,Potency,MCC-13,inactive
same,Potency,MCC-26,inactive
same,Potency,MKL-1,inactive
same,Potency,MKL-2,inactive
same,Potency,UISO,inactive
same,Potency,WaGa,inactive
Cc1ccc2c(=O)c3cccc(CC(=O)O)c3oc2c1C,max response,CRL-7250,-6.92%
same,outcome,HEK293,inactive
same,max response,HaCat [4],-14.4%
same,outcome,KB-3-1,inactive
same,outcome,NIH3T3 [1],inactive
same,outcome,HEK293T [2],inactive
same,Potency,MCC-13,inactive
same,Potency,MCC-26,inactive
same,Potency,MKL-1,inactive
same,Potency,MKL-2,inactive
same,Potency,NIH3T3 [5],inactive
same,Potency,UISO,inactive
same,Potency,WaGa,inactive
NCC1CCC(C(=O)O)CC1 (stereo not drawn),max response,CRL-7250,-3.04%
same,max response,HEK293,2.93%
same,outcome,HaCat [4],inactive
same,max response,KB-3-1,7.37% and 2.9%
same,max response,NIH3T3 [1],-3.72%
same,outcome,HACAT [6],inactive
same,Potency,MCC-13,inactive
same,Potency,MCC-26,inactive
same,Potency,MKL-1,inactive
same,Potency,MKL-2,inactive
same,Potency,UISO,inactive
same,Potency,WaGa,inactive
